The record followed here is PubChem BioAssay (NCATS).

Results filed as inconclusive are left out. Where a call stands in place of a potency, no number is given. Activity calls are given as the source filed them. The call rests on the fitted dose curve; in most records, active means well fitted inhibition curve with a large enough effect; inconclusive means small, poorly fitted or top-dose-only effect; inactive means flat fitted curve, though single readings scatter. Where a SMILES comes first, the peptide text is derived from it.

This assay is described as follows: P-glycoprotein substrates identified in KB-8-5-11 adenocarcinoma cell line, qHTS therapeutic library screen (AID 1346987). Further: nearly all actives have a fitted effect of over 65% in size. The note with it: KB-8-5-11 (P-gp overexpressing) viability, CellTiter-Glo, 72 h; series mostly up to 44.5 µM. The essentials: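 Compounds are pinned in dose-response onto KB-8-5-11 cells (500 cells/well, colchicine-free medium) and left 72 h at 37 degree C. CellTiter-Glo luminescence then yields AC50 values.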
In general terms: Quantitative high-throughput screening tests each substance at several concentrations.
`C=C1CCC2(OC1)OC1CC3C4CC=C5CC(O)CC(O[C@@H]6OC[C@@H](O)[C@H](O)[C@H]6O)C5(C)C4CCC3(C)C1(O)C2C` (some centres undefined): the Potency result is “inactive”. On the same count and under the same terms, to `CC(C)(C)NC(=O)[C@@H]1C[C@@H]2CCCC[C@@H]2CN1C[C@@H](O)[C@H](Cc1ccccc1)NC(=O)[C@H](CC(N)=O)NC(=O)c1ccc2ccccc2n1` belongs “inactive”; to `CCn1nnnc1NCc1ccc(C(C)C)cc1`, “inactive”. On the same count and under the same terms, then `CC1CCCC2OC2C(=O)c2c(O)cc(O)cc2CC(=O)O1` (centres undefined), with “inactive”.

In the case of `CCCCN(CCCC)C(=O)CN1C[C@H](c2ccc3c(c2)OCO3)[C@@H](C(=O)O)[C@@H]1c1ccc(OC)cc1`, the Potency result is “inactive”. As to `C[C@@H]1O[C@@H](O[C@H]2[C@H](OC(=O)[C@]34CCC(C)(C)C[C@H]3C3=CCC5[C@@]6(C)C[C@H](O)[C@H](O[C@@H]7O[C@H](CO)[C@@H](O[C@@H]8O[C@H](CO)[C@@H](O)[C@H](O)[C@H]8O)[C@H](O)[C@H]7O)[C@@](C)(CO)C6[C@H](O)C[C@@]5(C)[C@]3(C)C[C@H]4O)OC[C@H](O)[C@@H]2O)[C@H](O)[C@H](O)[C@H]1O[C@@H]1OC[C@@H](O)[C@H](O[C@@H]2OC[C@](O)(CO)[C@H]2O)[C@H]1O` (some centres undefined), the outcome was “inactive [at 9.29 µM]”. In the case of `C=C1C(=O)O[C@H]2[C@H]1[C@@H](OC(=O)C(C)CO)C[C@@]1(C)[C@H](O)CCC(=O)[C@H]21` (some centres undefined), the Potency entry is “inactive”. Take `CC1(C)CC[C@]2(C(=O)O[C@@H]3O[C@H](CO)[C@@H](O)[C@H](O)[C@H]3O)CC[C@]3(C)C(=CCC4[C@@]5(C)C[C@@H](O)[C@H](O)C(CO)(CO)C5CC[C@]43C)C2[C@@H]1O` (some centres undefined): the Potency result is “inactive”. Same read-out and setting: then `CCn1cc(C2=NOC(C(=O)Nc3c(C)n(C)n(-c4ccccc4)c3=O)C2)c(C)n1` (centres undefined), with “inactive”; and `CC1NC(=O)CNC(=O)C(C(C)C)NC(=O)C2CCCN2C(=O)C(C(C)C)NC(=O)C(Cc2c[nH]c3ccccc23)NC1=O` (centres undefined) (cyclo(GAWVPV); configuration not given here), with “inactive”; and `NS(=O)(=O)NCCNc1nonc1C(=Nc1ccc(F)c(Br)c1)NO`, with “inactive”. The same measure, in the same setting: then `C[C@@H]1C[C@H](O[C@@H]2O[C@H](CO[C@@H]3OC[C@](O)(CO)[C@H]3O)[C@@H](O)[C@H](O)[C@H]2O)CC(C)(C)[C@H]1/C=C/[C@@H](C)O`, with “inactive”; and `CC(/C=C/[C@]1(O)[C@@]2(C)CO[C@@]1(C)C[C@@H](O)C2)=C\C(=O)O[C@@H]1O[C@H](CO)[C@@H](O)[C@H](O)[C@H]1O`, with “inactive”; and `O=C(/C=C/c1ccc(O)cc1)OCC1=CC2OC(=O)C3=CO[C@@H](O[C@@H]4O[C@H](CO)[C@@H](O)[C@H](O)[C@H]4O)[C@H]1[C@@H]32` (some centres undefined), with “inactive”.
